Only some compounds are listed: those with a hit (about 12% of all), similar ones and a draw of the others.
AmpC inh no detg = blocks E. coli AmpC beta-lactamase in detergent-free assay | P00811 | AmpC nitrocefin hydrolysis, absorbance 480 nm, 0.0001% Triton | Potency, µM (series often up to 57.1 µM), actives largely listed as inhibitors | hit rate 0.52% among 330,000 | AID 485341; also: nearly all actives have a fitted effect of over 20% in size
Target sequence (P00811 whole entry, looked up): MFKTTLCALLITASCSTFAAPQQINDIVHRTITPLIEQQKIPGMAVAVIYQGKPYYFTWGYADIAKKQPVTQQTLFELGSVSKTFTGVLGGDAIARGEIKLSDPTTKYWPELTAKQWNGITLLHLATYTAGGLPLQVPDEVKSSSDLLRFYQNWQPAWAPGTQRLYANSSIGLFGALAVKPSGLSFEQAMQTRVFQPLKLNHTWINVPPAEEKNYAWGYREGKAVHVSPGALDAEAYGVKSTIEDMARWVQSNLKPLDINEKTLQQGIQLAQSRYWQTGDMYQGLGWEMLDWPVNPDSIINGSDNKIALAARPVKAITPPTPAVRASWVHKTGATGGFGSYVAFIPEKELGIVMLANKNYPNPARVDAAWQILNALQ
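AmpC (5.3 nM in the dispensed reagent) in 20 mM phosphate pH 7.0 with 0.01% (detergent screen) or 0.0001% Triton X-100 was preincubated with compounds for 15 min at room temperature. Nitrocefin was then added from an 800 uM solution, and hydrolysis was followed at 480 nm.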
AmpC detergent = inhibitors of E. coli AmpC beta-lactamase with detergent; hit rate 0.041% among 370,000; AmpC hydrolysis of nitrocefin, absorbance 480 nm, 0.01% Triton; Potency, µM (titrated, usually from 114 µM), most hits filed as inhibitors; AID 485294; also: nearly all actives have a fitted effect of over 25% in size
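20 mM phosphate pH 7.0 + 0.01% (detergent screen) or 0.0001% Triton X-100; 5.3 nM AmpC reagent; cpd preinc 15 min RT; nitrocefin (800 uM stock) to start; A480 q20 s × 4 min; Activity was normalised to no-enzyme and no-compound control wells.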
Sm TGR inh = blocks Schistosoma mansoni thioredoxin glutathione reductase; hit rate 3% among 360,000; AID 485364; purified TGR, DTNB reduction, TNB absorbance 405 nm; Potency, µM (highest dose often 114 µM), usual class: inhibitors; also: nearly all actives have a fitted effect of over 60% in size
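Kinetic colorimetric format: TGR-catalysed, NADPH-driven DTNB reduction monitored via TNB absorbance. Enzyme dispensed at 20 nM; compound exposure 15 min at room temperature before reaction start.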
Pf growth 48h = inhibits P. falciparum growth in the first generation, 48 h; hit rate 5.9% among 310,000; AID 504832; P. falciparum luciferase growth in erythrocytes, 48 h; Potency, µM (doses to about 28.7 µM), actives largely listed as inhibitors
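Luminescence readout; reporter = integrated firefly luciferase in P. falciparum. RBC culture at 2% hematocrit, 0.1% parasitemia final, 37 C/5% CO2; decreased signal taken as growth inhibition.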
SARS PLP yeast = SARS-CoV PLP inhibition in yeast | S. cerevisiae expressing SARS-CoV PLpro, growth rescue | Potency, µM (doses to about 32.9 µM), hits mostly activators | hit rate 0.19% among 330,000; calls by dose curve; also: nearly all actives have a fitted effect of over 55% in size
Pf growth 96h = inhibits malaria parasite growth, 96 h; P. falciparum luciferase reporter growth, 96 h; AID 504834; hit rate 6.9% among 320,000; Potency, µM (titrated, usually from 28.7 µM), actives largely listed as inhibitors
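Two-generation exposure (96 h) targets delayed-death phenotype. Reporter parasites carrying integrated firefly luciferase, in red cells at 2% hematocrit and 0.05% parasitemia final, kept at 37 C, 5% CO2; luminescence loss indicates inhibition.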
Each line names hits and unclear results; the compound was inactive in the other large screens. Unless noted, calls follow the shape of the dose curve; as a rule, active = well fitted curve in the direction sought with a large enough effect; inconclusive = small, poorly fitted or top-dose-only effect, or another doubt; inactive = no such curve, though single readings can be large; an effect the other way counts as inactive or inconclusive.

Nc1nonc1C(=O)NCCNCc1ccccc1F	none (no result: AmpC inh no detg, Pf growth 48h, SARS PLP yeast, Pf growth 96h)
OCC(Cc1ccccc1)Nc1c2ccccc2nc2ccccc12 (centres undefined)	Pf growth 48h 2.6µM, Pf growth 96h inconclusive
COC(=O)c1ccc2c(=O)n(CCCCCC(=O)NCCc3ccccc3)c(=O)[nH]c2c1	none (no result: AmpC inh no detg, Pf growth 48h, SARS PLP yeast, Pf growth 96h)
CCc1nc2ccc(C(=O)N3CCN(c4ccccc4F)CC3)cc2nc1CC	Pf growth 96h inconclusive
Cc1cccc(Oc2nc(CN3CCOCC3)nc3sc4c(c23)CCCC4)c1	AmpC detergent inconclusive, Pf growth 48h 10µM, Pf growth 96h inconclusive
CCOC(=O)C1=NN(c2ccccc2)C2(S1)SC(C(C)=O)=C(C)N2c1ccccc1 (centres undefined)	none (no result: Pf growth 96h)
C[C@@H](C(=O)Nc1ccc2ccccc2c1)[C@H]1C[C@]1(C)[C@H](NS(=O)(=O)c1ccc(-c2ccccc2)cc1)c1ccccc1	AmpC detergent inconclusive, Pf growth 48h 12µM, Pf growth 96h 8.3µM
COc1cc(-c2noc(-c3ccc(N4CCN(C)CC4)c([N+](=O)[O-])c3)n2)cc(OC)c1OC	none (no result: AmpC inh no detg, Pf growth 48h, SARS PLP yeast, Pf growth 96h)
CN(C)C(=O)Oc1ccc(OCc2n(C)c3ccccc3[n+]2C)cc1	AmpC detergent inconclusive, Pf growth 48h inconclusive, Pf growth 96h 2.3µM
CC1=C(C(=O)OCc2ccccc2)C(c2ccc(Cl)cc2Cl)NC(=O)N1CCCCCC(=O)O (centres undefined)	AmpC detergent inconclusive, Pf growth 96h inconclusive
CN1C(=O)c2oc3ccccc3c(=O)c2C1c1ccncc1 (centres undefined)	Sm TGR inh 44.7µM
O=C(c1ccco1)N1CCN(c2ncnc3sc4c(c23)CCC4)CC1	Sm TGR inh 11.2µM, Pf growth 48h inconclusive
CCC(=O)Nc1ccc(NCc2cccs2)cc1	none
COc1ccc(NC(=O)c2cc(C)nc3ccccc23)cc1S(=O)(=O)N1CCOCC1	none (no result: AmpC detergent, Sm TGR inh, Pf growth 48h, Pf growth 96h)
Cc1cc(=O)[nH]c(Nc2cccc(C(F)(F)F)c2)n1	Pf growth 48h inconclusive, Pf growth 96h 13.1µM
C[N+](C)(C)CC/C=C1/c2ccccc2CSc2ccccc21	Pf growth 48h 9.28µM, Pf growth 96h 4.15µM
CC(C)Oc1ccc(CNC(=O)CN2C(=O)CCn3nc(-c4cn(C)c5ccccc45)cc32)cc1	none (no result: AmpC inh no detg, Pf growth 48h, SARS PLP yeast, Pf growth 96h)
COc1cc(/C=C/C(=O)NCCc2ccc(S(N)(=O)=O)cc2)ccc1OCC#N	Pf growth 48h inconclusive, Pf growth 96h 12µM
O=C(NCc1ccccc1)c1sc(=S)n2c1[nH]c(=O)c1ccccc12	Pf growth 96h 13µM
O=C(NCC(c1cccnc1)N1CCN(c2ccc(F)cc2)CC1)OCc1ccccc1 (centres undefined)	none (no result: Pf growth 48h)
COc1ccccc1-c1sc2ccccc2c1-c1ccc2c(c1)OCCO2	Pf growth 48h inconclusive, Pf growth 96h inconclusive
COc1ccc(O)c(/C=N/Nc2nc(Nc3ccccc3)nc(-n3nc(C)cc3C)n2)c1	Pf growth 48h 1.9µM, Pf growth 96h 2.1µM
O=C1[C@H]2[C@@H](c3ccc(F)cc3)N3C(=O)N(c4cccc(F)c4)C(=O)[C@@]3(Cc3ccccc3)[C@H]2C(=O)N1C1CCCCC1	AmpC detergent inconclusive, Pf growth 48h inconclusive, Pf growth 96h inconclusive
COCCCNC(=O)CN(c1cccc(Cl)c1)S(C)(=O)=O	none
COc1ccc(C(C(=O)OC(C)CN(C)C)c2ccccc2)cc1 (centres undefined)	Pf growth 96h inconclusive
Cc1cc(=O)c(C(=O)O)nn1-c1ccccc1F	none
CC(=O)c1ccc([N+](=O)[O-])c(CS(=O)(=O)c2ccc(Cl)cc2)c1	none
COC(CNC(=O)c1ccc2nc(-c3cccs3)c(-c3cccs3)nc2c1)OC	Pf growth 96h inconclusive
Cc1nc2nc(N)nn2c(C)c1C/C=C/c1ccccc1	AmpC detergent inconclusive, Sm TGR inh 16µM
Cc1ccc(-n2c(C)cc(-c3csc(N)n3)c2C)cc1	AmpC detergent inconclusive, Pf growth 48h inconclusive, Pf growth 96h inconclusive
COc1ccc2c(c1)c(C(=O)CN1CCC3(CC1)OCCO3)c(C)n2C	Pf growth 96h inconclusive
COCCNc1nc(C(C)(C)C)nc2c1nnn2Cc1ccccc1Cl	Pf growth 48h 8.3µM
NC(=O)C1CCN(C(=O)N2c3ccccc3Sc3ccccc32)CC1	Pf growth 48h inconclusive
O=C(CN1CCC2(CC1)OCCO2)c1c[nH]c2ccccc12	Sm TGR inh inconclusive
CC1CN(CC(=O)c2ccccc2Cl)CC(C)O1 (centres undefined)	Sm TGR inh 45µM
